Shown are actives, neighbours in structure and some others; about 2.2% of the full set was active somewhere.
Shn3 3UTR inh – reduction of Shn3 3'UTR firefly luciferase signal, primary screen, Schnurri-3 inhibitor project, cell-based, Clone20 osteoblasts, set 2 | actives 0.52% (n = 360,000) | Clone20 osteoblast Shn3 3'UTR firefly luciferase, 24 h | inhibition, % at 12.5 µM;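 active = mean inhibition of at least 75% with every replicate also reaching 75%; inconclusive = mean inhibition at least 75% but some replicate below; inactive = mean inhibition below 75%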
PAX8 reporter – inhibitors of PAX8-driven TPO luciferase reporter, primary screen, RMG-I cells, single concentration. SteadyGlo, 24 h. inhibition, % at 12.6 µM. actives 1.2% (n = 360,000);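 active = mean replicate inhibition at least 60% with every replicate also reaching 60%; inconclusive = only one of the two criteria is met; inactive = mean below 60% and not all replicates reaching 60%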;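 note: luciferase light reporting Pax8 driven TPO promoter activity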
LMP1 NFkB inh – EBV LMP1-driven NF-kappaB luciferase reporter inhibitors, primary screen, cell-based, luminescence, single point. LMP1-induced NF-kappaB luciferase reporter cells. actives 0.69% (n = 350,000). inhibition, % at 12.5 µM; in the data active = inhibition above about 41%; inconclusive = no clear call, values can overlap the other calls
MITF TRPM1 inh – inhibitors of MITF-dependent TRPM1 promoter reporter, primary screen, cell-based, SK-MEL-5, single point, luciferase; SK-MEL-5 TRPM1 promoter luciferase, 24 h; inhibition, % at 12.5 µM; actives 0.83% (n = 330,000); AID 488899, 2010;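 active = mean inhibition across replicates of 60% or more, whatever share of single replicates reaches that level; inconclusive = some that reach 60%, reason not given; inactive = mean inhibition across replicates below 60%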
LGR2 antag – inhibitors of bursicon-induced LGR2 CRE-luciferase signal, primary screen, cell-based, HEK293, CRE-luciferase reporter, bursicon stimulation | Drosophila bursicon receptor LGR2 (rickets) | bursicon-stimulated, 4 h | inhibition, % at 9.99 µM | actives 0.35% (n = 380,000);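 active = drop in luminescence signal, shown as inhibition above about 50% in the replicate tests, limit read from the data, passing the limit was not always enough; inconclusive = probably only some replicates passing the limit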;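 note: agonist challenge used bursicon conditioned medium at about half maximal strength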
EWS-Fli block – EWS/Fli-driven NR0B1 reporter inhibitors, primary screen, A673 cells, NR0B1 luciferase, luminescence, MLPCN library. viability-normalised. inhibition, % at 12.6 µM. actives 0.67% (n = 350,000). AID 651661, 2012;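 active = mean inhibition of at least 50% after viability correction, with every replicate also passing that limit; inconclusive = mean reaches 50% but only one of two replicates passes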;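 note: firefly luciferase signal divided by Alamar Blue viability fluorescence both relative to DMSO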
Of the large screens only hits and unclear results are named; the others gave an inactive call; ! = a repeat was not active.

C[C@@H]1CN([C@@H](C)CO)C(=O)c2cc(NC(=O)Nc3ccc(C(F)(F)F)cc3)ccc2O[C@@H](C)CCCCO[C@H]1CN(C)Cc1ccc(Cl)c(Cl)c1	PAX8 reporter 92.9 (no result: Shn3 3UTR inh, LMP1 NFkB inh, MITF TRPM1 inh)
c1ccc2sc(NN=C3CCCCCC3)nc2c1	LGR2 antag 55.4
O=C(NC1=NCCS1)C1COc2ccccc2O1 (configuration not stated)	LMP1 NFkB inh 70.7, MITF TRPM1 inh 79.8 (no result: PAX8 reporter, LGR2 antag, EWS-Fli block)
Cc1ccc(-c2nc(C)sc2CC(=O)OCC(=O)Nc2cccc([N+](=O)[O-])c2)cc1	PAX8 reporter 109
Cc1ccc(C(=O)NNc2ncnc3c2cnn3C)cc1	none
COc1cc2nc(N3CCN(C(=O)C4CCCO4)CC3)nc(N)c2cc1OC (configuration not stated)	LMP1 NFkB inh 79!
COc1ccc2ccccc2c1/C=N/NC(=O)c1cccc(Br)c1	none
N/C(=N\OC(=O)c1cc(Br)ccc1Cl)c1ccccn1	none
COc1ccccc1NC(=O)N1C[C@@H]2N[C@H](C1)C2c1ccc(-c2cccc(C#N)c2)cc1 (some centres not stated)	EWS-Fli block 53! (no result: Shn3 3UTR inh, LMP1 NFkB inh, MITF TRPM1 inh)
CC(=O)Nc1ccc(NC(=O)c2nc(S(=O)(=O)Cc3ccccc3)ncc2Cl)cc1	Shn3 3UTR inh 95, PAX8 reporter 94, MITF TRPM1 inh 88 (no result: EWS-Fli block)
CCC1CCCCN1C(=S)NN=C(C)c1ccccn1 (configuration not stated)	none (no result: Shn3 3UTR inh, LMP1 NFkB inh, MITF TRPM1 inh)
CCC(=O)N(C)C[C@@H]1Oc2cc(C#CC3CCCC3)ccc2S(=O)(=O)N([C@H](C)CO)C[C@H]1C	none (no result: Shn3 3UTR inh, PAX8 reporter, LMP1 NFkB inh, MITF TRPM1 inh)
C#CCN(C[C@@H]1[C@@H](OC(=O)NC2CC2)[C@@H](OC(=O)NC2CC2)Cn2c(=O)n(CCCCCC)c(=O)n21)S(=O)(=O)c1ccc(C)cc1	none (no result: MITF TRPM1 inh)
COc1ccc(Cl)cc1NC(=S)NCCc1ccc(S(N)(=O)=O)cc1	none
C#CCN(C[C@@H]1[C@@H](OC(=O)NCc2ccc(OC)c(OC)c2)[C@@H](OC(=O)NCc2ccc(OC)c(OC)c2)Cn2c(=O)ccc(=O)n21)S(=O)(=O)c1ccc(C)cc1	PAX8 reporter 112.8 (no result: MITF TRPM1 inh)
COc1ccc(/C=C/C(=O)Nc2ccccc2C(=O)O)cc1	LGR2 antag 58.9
CS(=O)(=O)c1ccc(C(=O)OCC(=O)NC(=O)C2COc3ccccc3O2)cc1[N+](=O)[O-] (configuration not stated)	none
Nc1ccc(N=Nc2ccccc2O)c(N)c1	none (no result: LMP1 NFkB inh, MITF TRPM1 inh)
O=C1OCC2=C1C(c1ccc3c(c1)OCO3)c1cc3c(cc1O2)OCO3 (configuration not stated)	LMP1 NFkB inh 59
CCOc1ccc(NC(=O)/C=C/c2ccccc2)c([N+](=O)[O-])c1	none
O=C(NC[C@@H]1[C@@H](c2ccccc2)[C@H](CO)N1Cc1cccnc1)c1ccccn1	none (no result: Shn3 3UTR inh, LMP1 NFkB inh, MITF TRPM1 inh)
C/[N+]([O-])=C\c1coc2ccccc2c1=O	none (no result: PAX8 reporter, LGR2 antag, EWS-Fli block)
C[C@@H]1CN([C@@H](C)CO)C(=O)c2cc(NC(=O)c3ccccc3)ccc2O[C@@H](C)CCCCO[C@H]1CN(C)Cc1ccc(C(F)(F)F)cc1	PAX8 reporter 88 (no result: Shn3 3UTR inh, LMP1 NFkB inh, MITF TRPM1 inh)
O=C(NCc1ccccn1)C1CCCN(S(=O)(=O)c2cc(Cl)ccc2Cl)C1 (configuration not stated)	MITF TRPM1 inh 98 (no result: PAX8 reporter, LGR2 antag, EWS-Fli block)
COc1ccc(C(=O)/C=C/Nc2cc(C)ccn2)cc1	LGR2 antag 74
Cc1ccc(S(=O)(=O)Nc2ccc3c(c2)C(=O)N([C@@H](C)CO)C[C@H](C)[C@@H](CN(C)C(=O)Nc2ccc(C(F)(F)F)cc2)OCCCC[C@H](C)O3)cc1	PAX8 reporter 79 (no result: Shn3 3UTR inh, LMP1 NFkB inh, MITF TRPM1 inh)
C[C@@H]1CN([C@H](C)CO)C(=O)c2cc(NC(=O)c3ccncc3)ccc2O[C@@H](C)CCCCO[C@H]1CN(C)Cc1ccc(C(F)(F)F)cc1	PAX8 reporter 82, EWS-Fli block inconclusive (no result: Shn3 3UTR inh, LMP1 NFkB inh, MITF TRPM1 inh)
CCS(=O)(=O)c1nc(S(=O)(=O)c2ccc(C)cc2)c(N2CCN(CCO)CC2)s1	none (no result: EWS-Fli block)
Cc1nc(SCC(=O)Nc2ccc(CN3CCCC3)cc2)c2c(C)c(C)sc2n1	MITF TRPM1 inh 76.6
CC(C)NC(=O)NC(=O)COc1ccc(Br)cc1Br	LGR2 antag 52.8
Cc1nc2sc(-c3ccccc3)cc2c(=O)n1N	LMP1 NFkB inh 62, LGR2 antag 81, EWS-Fli block 69 (no result: Shn3 3UTR inh)
O=C(/C=C/Nc1ccc(Br)cc1F)c1ccccc1	LMP1 NFkB inh 65.3, EWS-Fli block 74.3 (no result: LGR2 antag)
O=C(NC1CCCCC1)N1C[C@@H]2N[C@H](C1)C2c1ccc(-c2ccc(F)cc2)cc1 (some centres not stated)	PAX8 reporter 105! (no result: Shn3 3UTR inh, LMP1 NFkB inh, MITF TRPM1 inh)
CO[C@@H]1CN(C)C(=O)c2cc(NC(=O)c3cc(C)on3)ccc2OC[C@H](C)N(C(C)=O)C[C@@H]1C	none (no result: Shn3 3UTR inh, PAX8 reporter, LMP1 NFkB inh, MITF TRPM1 inh)
COc1cccc(C#Cc2ccc([C@@H]3[C@H](CO)N4C(=O)CN(C(=O)c5ccccc5)C[C@@H]34)cc2)c1	PAX8 reporter 69 (no result: Shn3 3UTR inh, LMP1 NFkB inh, MITF TRPM1 inh)
COc1ccc(-c2cc3nc[nH]c(=O)c3s2)cc1	none (no result: PAX8 reporter, LGR2 antag, EWS-Fli block)
C[C@@H]1CCCCO[C@@H](CN(C)C(=O)Nc2ccc(C(F)(F)F)cc2)[C@H](C)CN([C@@H](C)CO)C(=O)c2cc(NC(=O)c3ccncc3)ccc2O1	none (no result: Shn3 3UTR inh, LMP1 NFkB inh, MITF TRPM1 inh)
O=C(CCS(=O)(=O)Cc1ccccc1)Nc1nnc(C(F)(F)F)s1	none
C[C@@H]1CN([C@H](C)CO)C(=O)c2cc(NS(=O)(=O)c3ccc(F)cc3)ccc2O[C@@H](C)CCCCO[C@@H]1CN(C)C(=O)CCC(F)(F)F	none (no result: Shn3 3UTR inh, LMP1 NFkB inh, MITF TRPM1 inh)
N#CC1(NC(=O)Cn2ncc(Cl)c(Cl)c2=O)CCCCC1	PAX8 reporter 91.5, EWS-Fli block inconclusive
O=C(N/N=C/c1cccc(O)c1)c1ccc(NC(=O)C2CCCCC2)cc1	none (no result: EWS-Fli block)
COc1ccc(-c2cc3nc(CCl)[nH]c(=O)c3s2)cc1	LMP1 NFkB inh 49.2, LGR2 antag 67.8
CCCN1[C@H](C(=O)N2CCN(C)CC2)[C@@H](CO)[C@@H]2Cn3c(ccc(-c4ccccc4F)c3=O)[C@@H]21	none (no result: Shn3 3UTR inh, LMP1 NFkB inh, MITF TRPM1 inh)
CCC(=O)NC[C@@H]1[C@@H](c2ccc(C3=CCCCC3)cc2)[C@@H](CO)N1C(=O)C1CC1	none (no result: Shn3 3UTR inh, PAX8 reporter, LMP1 NFkB inh, MITF TRPM1 inh, EWS-Fli block)
CC(=NNC(=O)c1ccncc1)c1ccccc1Cl	none
CN(C)CC(=O)N1CCCCN2[C@H](CO)[C@H](c3ccc(/C=C/c4ccccc4)cc3)[C@@H]2C1	none (no result: Shn3 3UTR inh, LMP1 NFkB inh, MITF TRPM1 inh)
COc1cccc(C(=O)Nc2ccc3c(c2)OC[C@H](C)N(CC2CC2)C[C@@H](C)[C@H](OC)CN(C)C3=O)c1	none (no result: Shn3 3UTR inh, PAX8 reporter, LMP1 NFkB inh, MITF TRPM1 inh)
O=[N+]([O-])c1ccc2ncnc(N3CCN(Cc4ccc5c(c4)OCO5)CC3)c2c1	LMP1 NFkB inh 42
CC(=O)c1cccc(NC(=O)COC(=O)c2ccc(S(C)(=O)=O)c([N+](=O)[O-])c2)c1	none

Screening results: PubChem BioAssay, Broad Institute
